According to PubChem BioAssay (Tox21):
Results filed as inconclusive are left out. Where a call stands in place of a potency, no number is given. Active and inactive are the calls of the source. Unless noted, the call rests on the fitted dose curve; in most records, active means well fitted curve in the direction sought with a large enough effect in the repeat runs; inconclusive means weak or mixed curves; inactive means no such curve, though single readings can be large; an effect the other way counts as inactive or inconclusive.

Columns and labels:
[1] = qHTS assay for small molecule agonists of the p53 signaling pathway (AID 651631; calls by dose curve; further: nearly all actives have a fitted effect of over 15% in size); settings: HCT-116 p53RE-bla reporter, beta-lactamase FRET ratio, 16 h; series mostly up to 73.3 µM
How it was run: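 Beta-lactamase reporter activity under p53 response elements was quantified in HCT-116 cells by FRET fluorescence, following 16 h incubation with test compounds at 37 °C and 2 h substrate development at room temperature.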

[2] = qHTS assay for small molecules that induce genotoxicity in human embryonic kidney cells expressing luciferase-tagged ATAD5 (AID 651632); settings: HEK293T ATAD5-luciferase induction, 16 h; series mostly up to 83.3 µM; further: nearly all actives have a fitted effect of over 15% in size
How it was run: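 A rise in luciferase signal from ATAD5-tagged HEK293T cells marks genetic stress. Cells were exposed to compounds for 16 hr at 37C, 5% CO2, then luciferase was quantified after a 30 min room-temperature incubation with Amplite.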

[3] = qHTS assay for small molecule agonists of the p53 signaling pathway - cell viability (AID 651633; calls by dose curve; further: nearly all actives have a fitted effect of over 30% in size); settings: p53RE-bla HCT-116 viability, ATP luminescence, 16 h; series mostly up to 83.3 µM
How it was run: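 p53RE-bla cells were treated with compound for 16 hours at 37 C. Cytotoxicity was then measured as CellTiter-Glo luminescence after 30 min at room temperature.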

[4] = qHTS assay for small molecules that induce genotoxicity in human embryonic kidney cells expressing luciferase-tagged ATAD5 - cell viability (AID 651634; calls by dose curve; further: nearly all actives have a fitted effect of over 25% in size); settings: HEK293T ATAD5-luc cells viability, CellTiter-Fluor, 15.5 h; series mostly up to 83.3 µM
How it was run: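 Cytotoxicity counter-readout: after 15.5 hr compound treatment at 37C, live-cell protease activity in ATAD5-luciferase HEK293T cells measured by CellTiter-Fluor fluorescence, 30 min development at 37C.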

[5] = qHTS assay for small molecule disruptors of the mitochondrial membrane potential - cell viability (AID 720634; calls by dose curve;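 further: human HepG2 liver cancer cells; nearly all actives have a fitted effect of over 20% in size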); settings: HepG2 viability, ATP luminescence (CellTiter-Glo), 1 h; series mostly up to 83.2 µM
How it was run: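 Cytotoxicity was quantified from ATP content by CellTiter-Glo luminescence in the same wells as the MMP dye read-out. HepG2 (2,000 cells/well) were plated overnight and exposed to compounds for 1 hr at 37 C.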

[6] = qHTS assay to test for compound auto fluorescence at 590 nm (red) in HepG2 cells (AID 720674); settings: HepG2 autofluorescence, red 540/590 nm, 1 h; series mostly up to 91.3 µM
How it was run: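 HepG2 cells, 2,000 per well in MEM with 10% FBS, attached overnight at 37 C, then got 23 nL compound or DMSO. After 1 hr at 37 C, 5% CO2, red fluorescence was read at 540/590 nm against Rose Bengal sodium as reference.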

[7] = qHTS assay to test for compound auto fluorescence at 590 nm (red) in HEK293 cells (AID 720679); settings: red autofluorescence 540/590 nm; series mostly up to 91.3 µM
How it was run: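 Plates of HEK293 cells (10% dialyzed FBS) are treated with 23 nL compound or DMSO vehicle after a 4-5 hr attachment period, incubated overnight at 37C, and read for red fluorescence at 540/590nm.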

[8] = qHTS assay to test for compound auto fluorescence at 535 nm (green) in HepG2 cells (AID 720675); settings: green autofluorescence 485/535 nm, 1 h; series mostly up to 91.3 µM
[9] = qHTS assay to test for compound auto fluorescence at 460 nm (blue) in HEK293 cells (AID 720678); settings: blue autofluorescence 405/460 nm; series mostly up to 91.3 µM
How it was run: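 After cell attachment (4-5 hr, 37C), compounds were pinned onto HEK293 monolayers in 10% dialyzed FBS medium. The blue channel (405/460 nm) was read following overnight culture. Equivalency was calculated against triamterene.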

[10] = qHTS assay for small molecule disruptors of the mitochondrial membrane potential (AID 720635); settings: HepG2 mitochondrial membrane potential, Mito-MPS dye ratio; series mostly up to 83.2 µM; further: potency means the concentration at half of the fitted maximal effect
How it was run: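 HepG2 cells exposed to compound 1 hr at 37C, then Mito-MPS dye 30 min. Ratio read of aggregate (540/590 nm) versus monomer (490/535 nm) fluorescence.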

With `O=S(=O)(O)c1cccc2c(S(=O)(=O)O)cccc12` the Potency [1] was “inactive”, the Potency [2] was “inactive” and the Potency [3] was “inactive”. The Potency [4] was “inactive”, the outcome [5] was “inactive” and the outcome [6] was “inactive”. For the same compound, the outcome [7] was “inactive”.

In the case of `NC(=O)Cc1cccc2ccccc12`, the Potency [1] is reported as “inactive”, the Potency [3] is reported as “inactive” and the Potency [4] is reported as “inactive”. For the same compound, the outcome [5] was “inactive”, the outcome [6] was “inactive” and the outcome [8] was “inactive”. The outcome [9] was “inactive” and the outcome [7] was “inactive”.

In the case of `CC(=O)c1ccc2ccccc2c1`, the Potency [1] is reported as “inactive”, the Potency [2] is reported as “inactive” and the Potency [3] is reported as “inactive”. For the same compound, the Potency [4] was “inactive”, the outcome [6] was “inactive” and the outcome [7] was “inactive”.

For `NO`, the Potency [1] was “inactive”, the Potency [3] was “inactive” and the Potency [4] was “inactive”. For the same compound, the outcome [5] was “inactive”, the Potency [10] was 55.5 µM (active) and the outcome [6] was “inactive”. For the same compound, the outcome [8] was “inactive”, the outcome [9] was “inactive” and the outcome [7] was “inactive”.

In the case of `C[N+]1(C)[C@@H]2CC(OC(=O)[C@H](CO)c3ccccc3)C[C@H]1[C@@H]1O[C@@H]12` (stereo partly drawn), the Potency [1] is reported as “inactive”, the Potency [2] is reported as “inactive” and the Potency [3] is reported as “inactive”. The Potency [4] was “inactive”, the outcome [6] was “inactive” and the outcome [9] was “inactive”. The outcome [7] was “inactive”.

With `COc1c(N2CCNC(C)C2)c(F)cc2c(=O)c(C(=O)O)cn(C3CC3)c12` (stereo not drawn) the Potency [2] was “inactive”, the Potency [3] was “inactive” and the Potency [4] was “inactive”. The outcome [5] was “inactive”, the Potency [10] was “inactive” and the outcome [6] was “inactive”. The outcome [8] was “inactive” and the outcome [9] was “inactive”.

In the case of `CC(C)[C@H]1CC[C@@H](C)CC1=O`, the Potency [1] is reported as “inactive”, the Potency [3] is reported as “inactive” and the Potency [4] is reported as “inactive”. The outcome [5] was “inactive”, the outcome [6] was “inactive” and the outcome [9] was “inactive”. For the same compound, the outcome [7] was “inactive”.

In the case of `CC1(C)[C@@H]2CC[C@@]1(C)[C@H](O)C2`, the Potency [1] is reported as “inactive”, the Potency [2] is reported as “inactive” and the Potency [3] is reported as “inactive”. The Potency [4] was “inactive”, the outcome [5] was “inactive” and the outcome [6] was “inactive”. The outcome [9] was “inactive” and the outcome [7] was “inactive”.

For `C=CC(C)(CCC=C(C)C)OC(=O)CC` (stereo not drawn), the Potency [2] was “inactive”, the Potency [3] was “inactive” and the Potency [4] was “inactive”. For the same compound, the outcome [5] was “inactive”, the Potency [10] was “inactive” and the outcome [6] was “inactive”. For the same compound, the outcome [8] was “inactive” and the outcome [7] was “inactive”.

In the case of `COc1ccnc(CS(=O)c2nc3cc(OC(F)F)ccc3[nH]2)c1OC` (stereo not drawn), the Potency [2] is reported as “inactive”, the Potency [3] is reported as “inactive” and the Potency [4] is reported as “inactive”. For the same compound, the outcome [5] was “inactive”, the Potency [10] was “inactive” and the outcome [6] was “inactive”. The outcome [8] was “inactive”, the outcome [9] was “inactive” and the outcome [7] was “inactive”.

In the case of `C=CCCC(=O)O`, the Potency [2] is reported as “inactive”, the Potency [3] is reported as “inactive” and the Potency [4] is reported as “inactive”. For the same compound, the outcome [5] was “inactive”, the Potency [10] was “inactive” and the outcome [6] was “inactive”. For the same compound, the outcome [8] was “inactive”, the outcome [9] was “inactive” and the outcome [7] was “inactive”.

In the case of `O=C(O)CNC(=O)c1ccccc1`, the Potency [2] is reported as “inactive”, the Potency [3] is reported as “inactive” and the Potency [4] is reported as “inactive”. The outcome [5] was “inactive”, the Potency [10] was “inactive” and the outcome [6] was “inactive”. The outcome [8] was “inactive”, the outcome [9] was “inactive” and the outcome [7] was “inactive”.

For `CC(=O)N1C[C@H](O)C[C@H]1C(=O)O`, the Potency [2] was “inactive”, the Potency [3] was “inactive” and the Potency [4] was “inactive”. The outcome [5] was “inactive”, the Potency [10] was “inactive” and the outcome [6] was “inactive”. For the same compound, the outcome [8] was “inactive” and the outcome [9] was “inactive”.

With `CCCCOC(=O)CCC(C)=O` the Potency [2] was “inactive”, the Potency [3] was “inactive” and the Potency [4] was “inactive”. The outcome [5] was “inactive”, the Potency [10] was “inactive” and the outcome [6] was “inactive”. For the same compound, the outcome [8] was “inactive”, the outcome [9] was “inactive” and the outcome [7] was “inactive”.

In the case of `Nc1c2c(nc3c1CCC3)CCCC2`, the Potency [2] is reported as “inactive”, the Potency [3] is reported as “inactive” and the Potency [4] is reported as “inactive”. The outcome [5] was “inactive”, the Potency [10] was “inactive” and the outcome [6] was “inactive”. The outcome [8] was “inactive” and the outcome [7] was “inactive”.

With `CNCCO` the Potency [2] was “inactive”, the Potency [3] was “inactive” and the Potency [4] was “inactive”. For the same compound, the outcome [5] was “inactive”, the Potency [10] was “inactive” and the outcome [6] was “inactive”. The outcome [8] was “inactive”, the outcome [9] was “inactive” and the outcome [7] was “inactive”.

For `COc1cccc(OC)c1C(=O)N[C@@H]1C(=O)N2[C@@H]1SC(C)(C)[C@@H]2C(=O)O`, the Potency [2] was “inactive”, the Potency [3] was “inactive” and the Potency [4] was “inactive”. For the same compound, the outcome [5] was “inactive”, the Potency [10] was “inactive” and the outcome [6] was “inactive”. For the same compound, the outcome [8] was “inactive”, the outcome [9] was “inactive” and the outcome [7] was “inactive”.

In the case of `CC1CCC(CO)CC1` (stereo not drawn), the Potency [2] is reported as “inactive”, the Potency [3] is reported as “inactive” and the Potency [4] is reported as “inactive”. For the same compound, the outcome [5] was “inactive”, the Potency [10] was “inactive” and the outcome [6] was “inactive”. The outcome [8] was “inactive”, the outcome [9] was “inactive” and the outcome [7] was “inactive”.

In the case of `N[C@H](C(=O)O)[C@@H](O)c1ccc(O)c(O)c1`, the Potency [2] is reported as “inactive”, the Potency [3] is reported as “inactive” and the Potency [4] is reported as “inactive”. For the same compound, the outcome [5] was “inactive”, the Potency [10] was 26.6 µM (active) and the outcome [6] was “inactive”. For the same compound, the outcome [8] was “inactive”, the outcome [9] was “inactive” and the outcome [7] was “inactive”.

In the case of `CCCCCCC#CC(=O)OC`, the Potency [2] is reported as “inactive”, the Potency [3] is reported as “inactive” and the Potency [4] is reported as “inactive”. For the same compound, the outcome [5] was “inactive”, the Potency [10] was “inactive” and the outcome [6] was “inactive”. For the same compound, the outcome [8] was “inactive”, the outcome [9] was “inactive” and the outcome [7] was “inactive”.

With `N[C@@H](CCC(=O)O)C(=O)O` the Potency [2] was “inactive”, the Potency [3] was “inactive” and the Potency [4] was “inactive”. The outcome [5] was “inactive”, the Potency [10] was “inactive” and the outcome [6] was “inactive”. The outcome [8] was “inactive” and the outcome [9] was “inactive”.
